The text below walks through data of PubChem BioAssay AID777 (Sanford-Burnham Center for Chemical Genomics, 2007).

The whole screen tested about 96,000 compounds, of which about 19,000 (20%) were called active.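 Rule for the calls: active = blocking of liver enzyme CYP2C9 beyond about 50% at 5 µM (limit read from the data); inactive = the rest.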 A selection follows.

The target of this experiment is Cytochrome P450 2C9 (Homo sapiens) (UniProt P11712). Briefly: blockers of cytochrome P450 2C9 activity – biochemical, luminescence, ADME assay, primary screen (AID 777). Particulars: CYP2C9 Supersomes, luciferin-H conversion, at 5 µM, hits give high values.
Cytochrome P450 2C9 (Homo sapiens), sequence (P11712 whole entry, looked up): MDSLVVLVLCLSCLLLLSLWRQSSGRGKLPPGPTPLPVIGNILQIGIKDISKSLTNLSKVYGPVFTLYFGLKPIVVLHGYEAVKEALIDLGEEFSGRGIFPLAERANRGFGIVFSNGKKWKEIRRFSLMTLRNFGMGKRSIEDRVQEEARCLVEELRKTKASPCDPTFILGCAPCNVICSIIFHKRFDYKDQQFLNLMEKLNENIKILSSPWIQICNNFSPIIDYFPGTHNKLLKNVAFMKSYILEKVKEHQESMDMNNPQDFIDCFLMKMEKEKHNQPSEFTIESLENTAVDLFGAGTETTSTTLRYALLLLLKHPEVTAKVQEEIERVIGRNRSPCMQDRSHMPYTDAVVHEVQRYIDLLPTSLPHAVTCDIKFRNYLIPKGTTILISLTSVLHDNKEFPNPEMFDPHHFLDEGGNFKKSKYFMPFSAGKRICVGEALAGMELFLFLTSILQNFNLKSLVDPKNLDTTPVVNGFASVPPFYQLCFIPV
`Nc1nc(C23CC4CC(CC(C4)C2)C3)cs1`: the inhibition (as a rule, the change of the read-out against control, counted positive when it falls) was 73.6% (active). Under `C=CCNC(=O)c1cc2nc(C3CC3)cc(C(F)F)n2n1` stands 40% (inactive); under `O=C(CN1CCOCC1)N1CCCc2c1c(=O)oc1ccc(OCc3ccccc3)cc21`, 72.5% (active); under `Cc1nnc(NC(=O)CSc2nccn2-c2cccc(C)c2C)s1`, 39.9% (inactive).

Turning to `Cc1cccn2c(=O)c3cc(C#N)c(=O)n(CCCN4CCOCC4)c3nc12`, the inhibition is 47% (inactive). Consider `CC(O)CN(Cc1ccc(Cl)cc1)CC(C)O` (stereo not drawn), for which the inhibition was -2.8% (inactive). Turning to `COc1ccccc1NC(=O)[C@H](COCc1ccccc1)NC(=O)OC(C)(C)C`, the inhibition is 51.7% (active). The value for `CC/C(=N\O)C(C)(C)/[N+]([O-])=C/c1ccc(Br)cc1` was 0.5% (inactive); that for `COc1ccc2nc(SCC(=O)Nc3c(C)cc(C)cc3C)[nH]c2c1` was 81.5% (active).

Take `c1ccc(Nc2n[nH]nc2-c2ccccc2)cc1`: the inhibition is 28.9% (inactive). Under `OCCNc1nc2ccccc2n1-c1ncnc2sc3c(c12)CCC3` stands 16.9% (inactive); under `O=C(CN1C(=O)COc2ccccc21)Nc1ccc(F)cc1`, 39% (inactive).

Turning to `CCCN1C(=O)C(NC(C)=O)c2cc(OC)ccc21` (stereo not drawn), the inhibition was -5.4% (inactive). The value for `Cc1ccc(C2NC(=S)NC3=C2N2CCC3CC2)cc1` (stereo not drawn) was 1.3% (inactive). As for `COc1ccccc1C(=O)C(O)c1ccccc1OC` (stereo not drawn), the inhibition was -2.8% (inactive). The value for `O=C(O)CSc1nccn1-c1cccc(Cl)c1` was 57.5% (active); that for `COc1ccc2oc(=O)c(C(=O)O)cc2c1` was -6.4% (inactive). Turning to `O=C1c2ccccc2C(=O)c2c1cccc2N1CCN(CCO)CC1`, the inhibition was 32.5% (inactive).

Consider `CCOC(=O)Cc1c(C)nc2c(C#N)c(C)nn2c1C`, for which the inhibition is -3.2% (inactive).

On to `O=C(Cc1ccccc1)N/N=C/c1ccc(Cl)cc1Cl`, for which the inhibition is 23.1% (inactive). The value for `O=C(NCc1cccs1)c1ccc2c(c1)ncn2C1CCCC1` was 25.4% (inactive). Under `COc1ccc(-c2c3c(=O)n(C)c(=O)n(C)c3cn2-c2cccc(OC)c2)cc1` stands 4.2% (inactive); under `CCc1nnc(NS(=O)(=O)c2ccc(NS(=O)(=O)c3ccccc3)cc2)s1`, 77.5% (active); under `CC(C)COC(=O)c1ccc(NC(=O)C2C3C=CC(C3)C2C(=O)O)cc1` (stereo not drawn), 29.9% (inactive).

In the case of `CCOC(=O)CC1=CC(=O)Nc2ccccc2N1`, the inhibition is 7.1% (inactive). Under `CC1(C)Cc2ccccc2-c2nc(CN3CCOCC3)[nH]c(=O)c21` stands 15.5% (inactive); under `CCCc1[nH]nc2c1C(c1ccc(Br)s1)C(C#N)=C(N)O2` (stereo not drawn), 33% (inactive); under `O=C(CSc1nnc(-c2ccc(NS(=O)(=O)c3ccccc3)cc2)o1)NCC1CCCO1` (stereo not drawn), 92.2% (active).
